The list is not random: actives were taken first. Their share in the collection is about 11%.
12-hLO inh: inhibitors of human 12-lipoxygenase (ALOX12); purified 12-hLO, xylenol orange hydroperoxide absorbance; Potency, µM (doses to about 57.1 µM), without a hit: at the highest dose activity change, negative = inhibition, most hits filed as inhibitors; 0.12% of 150,000 active; AID 1452; active = well fitted curve in the direction sought with a large enough effect; inconclusive = small, poorly fitted or top-dose-only effect, or another doubt; inactive = no such curve, though single readings can be large; an effect the other way counts as inactive or inconclusive; also: potency is read from the fitted curve at half-maximal effect; nearly all actives have a fitted effect of over 55% in size
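Purified human 12hLO (150 nM final) was preincubated with compounds for 15 min at room temperature in 25 mM Hepes pH 7.0, 0.01% Triton X-100, then reacted with 40 uM arachidonic acid for 30 min. Hydroperoxide was detected with ferrous iron/xylenol orange.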
IMPase Li inh: membrane-permeable IMPase blocker, potentiated with lithium. CHO-M1 cells, IP1 TR-FRET (IP-One), carbachol + lithium. AID 1457. Potency, µM (highest dose often 59.4 µM), for the others: at the top dose activity, negative = IMPase inhibition, usual class: inhibitors. 0.35% of 210,000 active; active = well fitted curve in the direction sought with a large enough effect; inconclusive = small, poorly fitted or top-dose-only effect, or another doubt; inactive = no such curve, though single readings can be large; an effect the other way counts as inactive or inconclusive;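 also: IP1 builds up when IMPase is blocked and the TR-FRET signal falls; potency is read from the fitted curve at half-maximal effect; plate controls were basal vehicle for no effect and high inhibitor control for full effect; nearly all actives have a fitted effect of over 50% in size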
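Steps: plate 2000 CHO-M1 cells per well and culture 16–30 h; add compound and lithium; incubate 30 min, 37C; add d2-IP1 tracer and Eu cryptate anti-IP1 antibody in lysis buffer; read after 10 min at room temperature.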
ALDH1A1 inh: inhibitors of human aldehyde dehydrogenase 1A1. P00352. Potency, µM (titrated, usually from 75.3 µM), inactives show at the highest dose activity, negative = inhibition, hits mostly inhibitors. 7.3% of 220,000 active. AID 1030. Purified ALDH1A1, NADH fluorescence, propionaldehyde substrate;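 also: potency is read from the fitted curve at half-maximal effect; plate controls were no enzyme wells and a reference inhibitor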
Target sequence (P00352 whole entry, looked up): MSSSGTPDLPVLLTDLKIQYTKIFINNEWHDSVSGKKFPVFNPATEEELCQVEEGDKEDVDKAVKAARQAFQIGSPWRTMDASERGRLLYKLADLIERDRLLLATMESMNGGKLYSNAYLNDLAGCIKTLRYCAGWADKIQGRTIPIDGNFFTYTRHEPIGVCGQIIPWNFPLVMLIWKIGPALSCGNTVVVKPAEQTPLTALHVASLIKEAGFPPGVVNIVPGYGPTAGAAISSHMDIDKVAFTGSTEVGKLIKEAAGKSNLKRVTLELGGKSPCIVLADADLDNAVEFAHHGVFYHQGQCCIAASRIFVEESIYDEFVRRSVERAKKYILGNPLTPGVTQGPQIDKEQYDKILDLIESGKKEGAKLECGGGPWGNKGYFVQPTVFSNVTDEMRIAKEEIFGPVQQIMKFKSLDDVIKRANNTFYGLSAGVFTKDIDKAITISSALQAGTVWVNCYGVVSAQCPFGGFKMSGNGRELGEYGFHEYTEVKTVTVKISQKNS
PNC assembly inh: perinucleolar compartment assembly inhibition; 3.1% of 140,000 active; AID 2417; activity change (PNC), negative = inhibition, % at 10 µM; PC3M PTB-GFP, PNC prevalence imaging, 16 h; active compounds read low;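 active = readout at or below -70, meaning at least 70% loss of cells showing the perinucleolar compartment, a nuclear body marking cancer cells; inconclusive = readout between -30 and a set limit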;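 also: plate controls were DMSO wells for no effect and camptothecin positive control wells for full effect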
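Read-out is percentage of cells bearing a perinucleolar compartment, from automated 20x imaging of fixed, Hoechst-stained PC3M PTB-GFP cells. Cells were seeded 4 h, then exposed 16 h to compound (23 nl of library stock) in duplicate plates.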
IMPase inh: membrane-permeable compound that blocks inositol monophosphatase | P97697 | CHO-M1 cells, IP1 accumulation, HTRF TR-FRET ratio | inhibition (IP1 accumulation), % at 46.1 µM | 120,000 tested, under 10 active | AID 901; active = well fitted curve in the direction sought with a large enough effect in the signal ratio, not every such curve was filed as active; inconclusive = small, poorly fitted or top-dose-only effect, or a change in a side signal; inactive = no such curve, though single readings can be large or run the other way; the % refers to the signal ratio;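 also: cells stimulated with carbachol in lithium chloride buffer; plate controls were DMSO basal wells for no effect and reference inhibitor wells for full effect; higher means more IMPase inhibition seen as more IP1 and lower FRET ratio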
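Seeded CHO-M1 cells were dosed with compound at up to 46 uM, stimulated with carbachol for 30 min, then lysed in IP-One detection reagents. Higher IP1 lowers the TR-FRET signal.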
HPGD block: blocks human HPGD enzyme activity | 4.3% of 150,000 active | AID 894 | purified HPGD, NADH fluorescence kinetic, PGE2 substrate | Potency, µM, inactives show at the highest dose activity change, negative = inhibition, most hits filed as inhibitors; also: potency is read from the fitted curve at half-maximal effect
Target sequence (P15428 whole entry, looked up): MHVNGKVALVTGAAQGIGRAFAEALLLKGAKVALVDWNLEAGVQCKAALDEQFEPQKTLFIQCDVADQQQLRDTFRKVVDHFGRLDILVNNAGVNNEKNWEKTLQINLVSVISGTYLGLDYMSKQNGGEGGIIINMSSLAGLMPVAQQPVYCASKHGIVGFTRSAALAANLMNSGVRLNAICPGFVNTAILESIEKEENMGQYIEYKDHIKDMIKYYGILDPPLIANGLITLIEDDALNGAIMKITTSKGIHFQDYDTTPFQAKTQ
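20 nM HPGD preincubated 15 min at room temperature with compound in 50 mM Tris-HCl pH 8, 0.01% Tween 20. Started with 1 mM NAD+ and 30 uM prostaglandin E2; NADH fluorescence (360/450 nm) read 5 times over 30-s intervals, last minus first.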
An asterisk follows results filed as active; ? = inconclusive; . = no result shown; [ ] = remark or other dose. Unless noted, calls follow the shape of the dose curve; as a rule, active = well fitted inhibition curve with a large enough effect (not every such curve was filed as active); inconclusive = small, poorly fitted or top-dose-only effect, or another doubt; inactive = no such curve, though single readings can be large or run the other way. Unless noted, % is scaled to controls: 0 for no effect and ±100 for the full control effect.

SMILES | 12-hLO inh | IMPase Li inh | ALDH1A1 inh | PNC assembly inh | IMPase inh | HPGD block
CN(C)S(=O)(=O)c1cccc(C(=O)Nc2ccccc2[N+](=O)[O-])c1 | -3% | 6% | ? | -7 | . | 40µM*
C#CCOC(=O)CCC(=O)NCCc1ccccc1 | 0% | 3%[38.3 µM] | 10µM* | 7 | 5 | -16%
Cc1c2c(nc3c(C(=O)NC4CC4)cnn13)CCCC2 | -5% | 10%[38.3 µM] | -2% | 14 | 1 | 20µM*
C(=N\Nc1nc(-c2ccccc2)cs1)/c1ccncc1 | . | 4% | ? | . | . | .
C/C(=N/OCC(=O)Nc1ccc(C)cc1C)c1cccs1 | -1% | 21%[38.3 µM] | 20% | 31 | 0 | 7.9µM*
C=CCn1c(SCC(=O)NCC2CCCO2)nnc1-c1ccccc1 (centres undefined) | . | -4% | 5% | . | . | .
Cc1cccc(CNc2ncnc3ccc(-c4cccc(C#N)c4)cc23)c1 | -6% | -8% | ? | . | . | ?
COc1ccccc1[C@H]1C(c2ccccc2)=NN(c2ccccc2)[C@@H]1CO | -2%[0.00818 µM] | 25µM* | ? | . | . | ?
COc1cc(C(=O)Nc2ccc(S(=O)(=O)N3CCCCC3C)cc2)cc(OC)c1OC (centres undefined) | -6% | 4%[38.3 µM] | ? | ? | 9 | -14%
COc1cc(OC)c2c(OC)c(-c3ccc4c(c3)OCO4)c(=O)oc2c1 | -19% | 16% | ? | . | . | ?
O=C1CC(N2CCCCCC2)C(=O)N1c1ccc2c(c1)OCO2 (centres undefined) | -1% | 4%[38.3 µM] | 5µM* | 36 | 14 | -16%
O=C(CN1CCOCCOCCN(CC(=O)Nc2ccccc2)CCOCC1)Nc1ccccc1 | 4% | . | 22µM* | 9 | -3 | .
Cc1ccc(Nc2c([N+](=O)[O-])c(=O)n(C)c3ccccc23)cc1C | -2% | 19% | 8.9µM* | 4 | 12 | -11%
O=C(Nc1ccc(Cl)c(Cl)c1)c1ccc(Cl)c(Cl)c1 | . | . | -7% | . | . | .
Nc1ncnc2c1ncn2Cc1ccccc1 | . | 0% | 9% | . | . | .
CSc1nc2c(cc1C#N)C(=O)CC(C)(C)C2 | . | 5% | -16% | . | . | .
CC(C)c1cc(C(=O)Nc2cc(Br)ccc2O)no1 | -1% | 32%[38.3 µM] | 4% | 34 | 4 | 8.9µM*
N[C@@H](Cn1ccc(=O)n(Cc2ccccc2C(=O)O)c1=O)C(=O)O | 3% | 10% | -4% | . | 5 | -14%
CCN(CC)C(=O)c1sc(NC(=O)c2ccoc2C)c(C(=O)OC)c1C | 2% | 10%[38.3 µM] | 22µM* | 67 | 3 | 14µM*
CCCCSc1nnc2c(n1)OC(C(=O)c1ccccc1)Nc1ccccc1-2 (centres undefined) | -18% | 28%[38.3 µM] | 20µM* | 18 | 1 | -17%
CCNc1ncc2nc(-c3cn(C)c4ccccc34)c(=O)n(-c3ccccc3)c2n1 | . | 0% | 12% | . | . | .
COc1ccccc1NS(=O)(=O)c1cc(NC(C)=O)ccc1N1CCCCC1 | . | 6% | 8.9µM* | . | . | .
CC1CCCCN1C(=O)Cc1ccc(Cl)cc1 (centres undefined) | -1% | 23%[38.3 µM] | 3% | 10 | 23 | 11µM*
CN1C(=O)/C(=N\OC(=O)c2cccc3ccccc23)c2ccccc21 | -2% | 24%[38.3 µM] | 14µM* | 38 | 2 | ?
O=C(N/N=C/c1ccccc1OCc1ccccc1)c1cccnc1 | -5% | -4% | 4% | 35 | . | -12%
SMILES | 12-hLO inh | IMPase Li inh | ALDH1A1 inh | PNC assembly inh | IMPase inh | HPGD block
Nc1ccc([N+](=O)[O-])c(N)c1 | -4% | 21% | -6% | . | . | -11%
COc1ccc(S(=O)(=O)N2CCCC(C(=O)O)C2)cc1 (centres undefined) | 14% | -3%[38.3 µM] | 0% | ? | -5 | 2%
Cc1cc2c(=O)n(CC(=O)N3CCN(c4ccccc4)CC3)cnc2s1 | -5% | 8%[38.3 µM] | 2% | -122* | 0 | -4%
O=C(NCCC1=CCCCC1)c1ccc(Cl)c(S(=O)(=O)N2CCOCC2)c1 | -3% | 0%[38.3 µM] | 13µM* | -19 | 13 | 1%
COc1ccc(-c2n[nH]c(=S)n2N)c(OC)c1 | . | 1% | 25µM* | . | . | .
CCOC(=O)N1CCC(N2Cc3cccc(C(=O)NCc4ccc5c(c4)OCO5)c3C2=O)CC1 | . | . | 1% | . | . | .
O=c1[nH]c(SCc2c(Cl)c(Cl)c(Cl)c(Cl)c2Cl)nc(=S)[nH]1 | -16%[11.4 µM] | 9% | -4%[13.5 µM] | . | . | 4µM*
CC(C)c1nnc(SCC(=O)NCCC2=CCCCC2)n1N | 0% | 18%[38.3 µM] | 20µM* | ? | 5 | 16µM*
CC(C)CN(C(=O)COC(=O)c1ccc2c(c1)NC(=O)CS2)C1CCS(=O)(=O)C1 (centres undefined) | -4% | -4%[38.3 µM] | 40µM* | ? | 1 | ?
O=C(O)c1cc(-c2ccc(-c3ccc(-c4cc(C(=O)O)c5cc(Cl)ccc5n4)cc3)cc2)nc2ccc(Cl)cc12 | -2%[11.4 µM] | -9% | ? | . | . | ?
COc1ccc(OCc2nnc(SCC(=O)N(C)Cc3ccccc3)n2N)cc1 | . | 5% | 8.9µM* | . | . | .
COc1ccc(C(=O)/C=C(\C)Nc2ccc3c(c2)OCO3)cc1 | ? | -6%[38.3 µM] | ? | -24 | -13 | -10%
COc1cccc2cc(C(=O)C3=C(O)C(=O)N(Cc4ccco4)C3c3cccnc3)oc12 (centres undefined) | 0% | 10µM* | 5.6µM* | -23 | ? | -2%
Cc1cc(C(=S)N2CCOCC2)c(C)n1-c1ccc(Cl)cc1 | -10% | 16% | 22µM* | 7 | . | 28µM*
O=C(O)C1C2C=CC(O2)C1C(=O)NCc1ccc2c(c1)OCO2 (centres undefined) | -2% | -7% | -2% | -21 | 11 | 1%
O=S(=O)(Cc1ccccc1)N1CCCCC1 | -6% | 17%[38.3 µM] | -4% | 23 | -6 | 32µM*
C[C@H]1Cc2c(COc3ccccc3)nc3c(c2CO1)CN(C(=O)c1cccnc1)CC3 | 0%[11.4 µM] | -1% | -6%[13.5 µM] | . | . | -3%
Cc1ccc2nc3c(cc2c1)CN(Cc1ccco1)C(=NCC1CCCO1)S3 (centres undefined) | -1% | 10% | ? | 12 | 7 | -17%
O=C(Nc1ccc(N2CCOCC2)cc1)c1ccc2nc(-c3ccco3)c(-c3ccco3)nc2c1 | 1% | -5% | 3% | -20 | 13 | -9%
COc1ccc(OCC(=O)Nc2ccc(C)c(S(=O)(=O)N(C)C)c2)cc1 | . | 1% | 28µM* | . | . | .

Source: PubChem (National Center for Advancing Translational Sciences (NCATS))
